Measured values published in PubChem BioAssay.
Calls of active or inactive are those of the source.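 Rule for the calls, unless noted: active = compounds lowering colon cancer cell viability after pretreatment blocking the GSK3B kinase; inactive = the rest.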

Experiments:
[1] = stimulators of insulin release from INS-1E, primary screen, cell-based, 5 mM glucose, NPC library (AID 1117329;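 active = compound raises insulin release from rat beta cells at 5 mM glucose, no numeric limit stated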); conditions: rat INS-1E insulin secretion, at 10 µM, stronger effect = higher value
[2] = growth inhibition of GSK3B-pretreated HCT116 cells – cell-based, CellTiter-Glo, 0.2 to 20 µM (AID 1117336); conditions: HCT116 viability after GSK3B inhibitor, at 20 µM, stronger effect = higher value
[3] = inhibition of endothelial tube formation, primary screen, imaging, VEGF stimulated, CD31 staining, tube area, NPC library (AID 1117340;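 active = compound that reduces growth-factor-driven endothelial tube area in a mixed cell culture, no cutoff stated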); conditions: VEGF-stimulated ADSC/ECFC co-culture, at 10 µM, stronger effect = higher value
[4] = GLP1 release stimulators, primary, NCI-H716, NPC library (AID 1117341;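 active = compound raises GLP1 secretion from the human gut endocrine cells, with no numeric limit stated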); conditions: NCI-H716 cells, at 10 µM, stronger effect = higher value
[5] = HCT116 colon cancer cell growth inhibition, primary screen, CellTiter-Glo luminescence, NPC library (AID 1117342;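 active = compounds that lower survival of HCT116 colon cancer cells in the luminescence readout, no numeric limit stated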); conditions: at 20 µM (top of the series)
[6] = reduced SW480 viability measured with CellTiter-Glo, NPC library, primary (AID 1117343;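 active = compounds that lower viability of the colon cancer cells in the luminescence readout, with no numeric limit stated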); conditions: CellTiter-Glo luminescence; at 20 µM (top of the series)
[7] = NPC library primary testing for decreased DLD-1 cell viability via CellTiter-Glo (AID 1117346;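 active = compounds that lower survival of DLD-1 colon cancer cells in the luminescence readout, no cutoff given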); conditions: DLD-1 viability, CellTiter-Glo luminescence; at 20 µM (top of the series)
[8] = target: 6-phosphogluconate dehydrogenase, decarboxylating (Homo sapiens) (UniProt P52209); test: inhibition of human phosphogluconate dehydrogenase – biochemical, recombinant enzyme, NADPH absorbance, primary screen (AID 1159550;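 active = at least 20% inhibition of 6-phosphogluconate dehydrogenase activity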); conditions: recombinant 6PGD, NADPH absorbance 341 nm; at 10 µM; stronger effect = higher value
Sequence of 6-phosphogluconate dehydrogenase, decarboxylating (Homo sapiens) (P52209 whole entry, looked up): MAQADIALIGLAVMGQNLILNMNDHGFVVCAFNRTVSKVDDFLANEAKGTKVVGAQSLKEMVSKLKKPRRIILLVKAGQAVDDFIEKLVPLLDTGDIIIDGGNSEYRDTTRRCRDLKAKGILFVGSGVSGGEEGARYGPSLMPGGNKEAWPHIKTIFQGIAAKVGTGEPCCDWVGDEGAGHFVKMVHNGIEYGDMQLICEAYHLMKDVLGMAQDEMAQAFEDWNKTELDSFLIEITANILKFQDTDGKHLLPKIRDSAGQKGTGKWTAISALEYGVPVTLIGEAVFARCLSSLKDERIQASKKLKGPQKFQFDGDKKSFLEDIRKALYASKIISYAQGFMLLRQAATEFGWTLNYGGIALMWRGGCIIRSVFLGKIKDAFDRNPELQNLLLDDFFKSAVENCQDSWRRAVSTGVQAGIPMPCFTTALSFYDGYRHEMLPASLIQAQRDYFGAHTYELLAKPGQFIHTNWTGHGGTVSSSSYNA

[9] = EMT-state selective cytotoxicity in co-culture – imaging, PC-3E GFP, TEM4-18 mCherry, primary screen (AID 1345086;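 active = compounds killing one labelled cell type while sparing the other, by normalised counts and ratio limits, not self-fluorescent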;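 for all read-outs here: cells exposed to compound for 72 h before imaging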;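 for red/green cell ratio (normalised): normalised mesenchymal count divided by normalised epithelial count so high means epithelial killing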); conditions: PC-3E GFP / TEM4-18 mCherry co-culture, imaging cell counts, at 1 µM; for red/green cell ratio (normalised): actives lie on both sides, counts scaled to control wells, 1 = unselective
[10] = measured here: epithelial PC-3E GFP cell survival
[11] = measured here: mesenchymal TEM4-18 mCherry cell survival

CC(C)NNC(=O)c1ccncc1
insulin secretion stimulation [1]: -2.5% (inactive) | viability decrease [2]: -3.15% (inactive) | tube area decrease [3]: 5.7% (inactive) | GLP1 secretion stimulation [4]: 0.4% (inactive) | inhibition of viability [5]: 4.9% (inactive) | viability decrease (inhibition) [6]: 34.8% (inactive) | viability decrease (inhibition) [7]: 7.6% (inactive) | inhibition [8]: -0.838% (inactive) | red/green cell ratio (normalised) [9]: 0.73 (inactive) | normalised cell number [9, 10]: 1.3 | normalised cell number [9, 11]: 0.95

Oc1cc(O)c2c(c1)O[C@H](c1ccc(O)c(O)c1)[C@H](O)C2
insulin secretion stimulation [1]: -0.7% (inactive) | viability decrease [2]: 14.4% (inactive) | tube area decrease [3]: -6.6% (inactive) | GLP1 secretion stimulation [4]: -3.1% (inactive) | inhibition of viability [5]: 1.73% (inactive) | viability decrease (inhibition) [6]: -72.1% (inactive) | viability decrease (inhibition) [7]: -2% (inactive) | inhibition [8]: -5.84% (inactive) | red/green cell ratio (normalised) [9]: 0.83 (inactive) | normalised cell number [9, 10]: 1.07 | normalised cell number [9, 11]: 0.89

NC(=O)NC(=O)Cc1ccccc1
insulin secretion stimulation [1]: 1.3% (inactive) | viability decrease [2]: -10.2% (inactive) | tube area decrease [3]: 2.3% (inactive) | GLP1 secretion stimulation [4]: -2.2% (inactive) | inhibition of viability [5]: -3.67% (inactive) | viability decrease (inhibition) [6]: 38.8% (inactive) | viability decrease (inhibition) [7]: -11.6% (inactive) | inhibition [8]: 7.97% (inactive) | red/green cell ratio (normalised) [9]: 1.02 (inactive) | normalised cell number [9, 10]: 1.19 | normalised cell number [9, 11]: 1.21

Cc1ccc2c(Cl)cc(Cl)c(O)c2n1
insulin secretion stimulation [1]: -0.8% (inactive) | viability decrease [2]: -3.9% (inactive) | tube area decrease [3]: 9.4% (inactive) | GLP1 secretion stimulation [4]: 2% (inactive) | inhibition of viability [5]: 2.45% (inactive) | viability decrease (inhibition) [6]: 14.8% (inactive) | viability decrease (inhibition) [7]: 3.5% (inactive) | inhibition [8]: 6.51% (inactive) | red/green cell ratio (normalised) [9]: 0.8 (inactive) | normalised cell number [9, 10]: 1.22 | normalised cell number [9, 11]: 0.98

Cc1cc(NC(=O)C2=C(O)c3ccccc3S(=O)(=O)N2C)no1
insulin secretion stimulation [1]: -1.3% (inactive) | viability decrease [2]: -24.5% (inactive) | tube area decrease [3]: 14.8% (inactive) | GLP1 secretion stimulation [4]: -2.4% (inactive) | inhibition of viability [5]: 4.6% (inactive) | viability decrease (inhibition) [6]: -6% (inactive) | viability decrease (inhibition) [7]: -7.2% (inactive) | inhibition [8]: 0.485% (inactive) | red/green cell ratio (normalised) [9]: 0.87 (inactive) | normalised cell number [9, 10]: 0.97 | normalised cell number [9, 11]: 0.84

CCO/C([O-])=N/c1c[n+](N2CCOCC2)no1
insulin secretion stimulation [1]: 0.9% (inactive) | viability decrease [2]: 22.3% (inactive) | tube area decrease [3]: 2.4% (inactive) | GLP1 secretion stimulation [4]: -0.5% (inactive) | inhibition of viability [5]: 8.63% (inactive) | viability decrease (inhibition) [6]: 43.4% (inactive) | viability decrease (inhibition) [7]: -1.5% (inactive) | inhibition [8]: 16.2% (inactive) | red/green cell ratio (normalised) [9]: 0.9 (inactive) | normalised cell number [9, 10]: 1.04 | normalised cell number [9, 11]: 0.94

CN(C)CCCN1c2ccccc2Sc2ccc(C(F)(F)F)cc21
insulin secretion stimulation [1]: 5.8% (inactive) | viability decrease [2]: 68.5% (active) | tube area decrease [3]: 45.1% (active) | GLP1 secretion stimulation [4]: 17.9% (inactive) | inhibition of viability [5]: 88.7% (active) | viability decrease (inhibition) [6]: 137% (active) | viability decrease (inhibition) [7]: 101% (active) | inhibition [8]: 1.69% (inactive) | red/green cell ratio (normalised) [9]: 1.26 (inactive) | normalised cell number [9, 10]: 0.93 | normalised cell number [9, 11]: 1.17

COc1cc(OC)cc(OC)c1
insulin secretion stimulation [1]: 2.1% (inactive) | viability decrease [2]: -6.5% (inactive) | tube area decrease [3]: 7.3% (inactive) | GLP1 secretion stimulation [4]: -0.4% (inactive) | inhibition of viability [5]: -3.13% (inactive) | viability decrease (inhibition) [6]: -10.2% (inactive) | viability decrease (inhibition) [7]: -8.5% (inactive) | inhibition [8]: 14.4% (inactive) | red/green cell ratio (normalised) [9]: 0.87 (inactive) | normalised cell number [9, 10]: 1.26 | normalised cell number [9, 11]: 1.09

O=C(COc1ccc(Cl)cc1)N1CCN(Cc2ccc3c(c2)OCO3)CC1
insulin secretion stimulation [1]: 2.3% (inactive) | viability decrease [2]: 54% (active) | tube area decrease [3]: 3.4% (inactive) | GLP1 secretion stimulation [4]: 0.1% (inactive) | inhibition of viability [5]: 53.7% (active) | viability decrease (inhibition) [6]: 56.1% (active) | viability decrease (inhibition) [7]: 52.6% (active) | inhibition [8]: 11.5% (inactive) | red/green cell ratio (normalised) [9]: 0.96 (inactive) | normalised cell number [9, 10]: 0.94 | normalised cell number [9, 11]: 0.9

NCCCC[C@H](N[C@@H](CCc1ccccc1)C(=O)O)C(=O)N1CCC[C@H]1C(=O)O
insulin secretion stimulation [1]: -0.8% (inactive) | viability decrease [2]: -3.9% (inactive) | tube area decrease [3]: -7.9% (inactive) | GLP1 secretion stimulation [4]: 0.3% (inactive) | inhibition of viability [5]: -5.23% (inactive) | viability decrease (inhibition) [6]: 9.9% (inactive) | viability decrease (inhibition) [7]: -8% (inactive) | inhibition [8]: -2.78% (inactive) | red/green cell ratio (normalised) [9]: 1.65 (inactive) | normalised cell number [9, 10]: 0.22 | normalised cell number [9, 11]: 0.36

CC(N)C(=O)OC(C)(C)Cc1ccc(Cl)cc1 (centres undefined)
insulin secretion stimulation [1]: 4.8% (inactive) | viability decrease [2]: 7.1% (inactive) | tube area decrease [3]: -6.7% (inactive) | GLP1 secretion stimulation [4]: 5.8% (inactive) | inhibition of viability [5]: 50% (active) | viability decrease (inhibition) [6]: 13.1% (inactive) | viability decrease (inhibition) [7]: 20.6% (inactive) | inhibition [8]: -7.62% (inactive) | red/green cell ratio (normalised) [9]: 1.21 (inactive) | normalised cell number [9, 10]: 0.96 | normalised cell number [9, 11]: 1.16

O=C(O)c1ccccc1Nc1cccc(C(F)(F)F)c1
insulin secretion stimulation [1]: 0.1% (inactive) | viability decrease [2]: 91.3% (active) | tube area decrease [3]: 47.5% (active) | GLP1 secretion stimulation [4]: 9.5% (inactive) | inhibition of viability [5]: 66.3% (active) | viability decrease (inhibition) [6]: 70.1% (active) | viability decrease (inhibition) [7]: 78.8% (active) | inhibition [8]: 2.7% (inactive) | red/green cell ratio (normalised) [9]: 0.85 (inactive) | normalised cell number [9, 10]: 1.18 | normalised cell number [9, 11]: 1

O=C(O)c1ccccc1OP(=O)(O)O
insulin secretion stimulation [1]: 0.8% (inactive) | viability decrease [2]: -21.3% (inactive) | tube area decrease [3]: -18.8% (inactive) | GLP1 secretion stimulation [4]: 1.7% (inactive) | inhibition of viability [5]: 1.07% (inactive) | viability decrease (inhibition) [6]: 6.6% (inactive) | viability decrease (inhibition) [7]: -7.1% (inactive) | inhibition [8]: -2.26% (inactive) | red/green cell ratio (normalised) [9]: 0.9 (inactive) | normalised cell number [9, 10]: 1.17 | normalised cell number [9, 11]: 1.05

Cn1c([N+](=O)[O-])cnc1COC(N)=O
insulin secretion stimulation [1]: -4.5% (inactive) | viability decrease [2]: -8.4% (inactive) | tube area decrease [3]: 6.2% (inactive) | GLP1 secretion stimulation [4]: 0.7% (inactive) | inhibition of viability [5]: -2.4% (inactive) | viability decrease (inhibition) [6]: -4.9% (inactive) | viability decrease (inhibition) [7]: -13.8% (inactive) | inhibition [8]: -20.2% (inactive) | red/green cell ratio (normalised) [9]: 1 (inactive) | normalised cell number [9, 10]: 1.01 | normalised cell number [9, 11]: 1.01
